# PubChem BioAssay (EPA / NIEHS)
# A structure can be active in one record and inactive in another. The source made the active and inactive calls. How the source made its calls: active means hit-call score of the fitted dose curve at least 0.9, where 1 is the maximum; inactive means score below 0.9.
# Read-out: Plasminogen activator inhibitor-1 (PAI1), SERPINE1 (gene 5054)
# Test: BSK_KF3CT_PAI1: BioMAP Diversity Plus: KF3CT Assay for Plasminogen activator inhibitor-1 (PAI1) Biomarker Activity (AID 2284252)
# Conditions: primary human keratinocytes with fibroblasts
# Procedure: BSK_KF3CT is a cell-based, multiplexed-readout assay that uses keratinocytes and foreskin fibroblasts, a human skin primary cell co-culture, with measurements taken at 24 hours after chemical dosing in a 96-well plate.BSK_KF3CT_PAI1 is an assay component measured in the BSK_KF3CT assay. It measures PAI-1 antibody related to regulation of gene expression using ELISA technology.Data from the assay component BSK_KF3CT_PAI1 was analyzed at the endpoint, BSK_KF3CT_PAI1, in the positive analysis fitting direction relative to DMSO as the negative control and baseline of activity. Using a type of binding reporter, gain or loss-of-signal activity can be used to understand protein changes. To generalize the intended target to other relatable targets, this assay endpoint is annotated to the 'cytokine' intended target family, where the subfamily is 'plasmogen activator inhibitor'.
# The levels of cell surface (or secreted, indicated by the prefix "s") biomarker endpoints were measured by ELISA. Overt cytotoxicity to cells in confluent adherent cultures (all systems other than the BT system) was assessed by measuring total protein levels using sulforhodamine B (SRB) staining in parallel cultures at the time of biomarker measurements, indicated as SRB endpoints. For proliferation assays for adherent cell types, individual cell types are cultured at sub-confluence and relative cell numbers quantified by SRB staining at time points optimized for each system (48 h: 3C and CASM3C systems; 72 h: BT and HDF3CGF systems; 96 h: SAg system). SRB was performed by staining cells with 0.1% SRB after fixation with 10% TCA and reading wells at 560 nm.Viability and proliferation of PBMC (T cells) was quantified by Alamar Blue reduction for the SAg and BT systems. For PBMC viability (referred to as PBMC Cytotoxicity within the assay endpoint names), cells were plated (75,000/well in a 96-well plate) and then chemical samples added for 1 h before addition of activators, SEB and TSST-1 (20 ng/mL final concentration each). Cells were incubated for 90 h. Then, Alamar Blue (20 uL/well) (Invitrogen, Cat DAL1100) was added for 6 h, and the plates were read with a fluorescence microplate reader at 546/580 nm (excitation/emission). For PBMC proliferation, cells were plated and activated as above but incubated for only 16 h prior to addition of Alamar Blue. Plates were read after 6 h.
Compound,AC50,outcome
CC(=O)[C@H]1CC[C@H]2[C@@H]3CC=C4C[C@@H](O)CC[C@]4(C)[C@H]3CC[C@]12C,3.88 µM (active),inactive
Cc1cc(C2(c3cc(C)c(O)cc3C)OS(=O)(=O)c3ccccc32)c(C)cc1O,,inactive
Nc1cc([N+](=O)[O-])ccc1O,,inactive
CCC(=O)OCc1ccccc1,,inactive
NCCNCCN,,inactive
CC(=O)OCCC(C)CC(C)(C)C (stereo not drawn),,inactive
CC[Si](OC(C)=O)(OC(C)=O)OC(C)=O,,inactive
COc1cc(C=O)ccc1OC(=O)C(C)C,,inactive
C=CCOC(=O)CCC1CCCCC1,,inactive
OC[C@H]1O[C@H](O[C@]2(CCl)O[C@H](CCl)[C@@H](O)[C@@H]2O)[C@H](O)[C@@H](O)[C@H]1Cl,,inactive
C[C@H]1C[C@@H]2[C@H]([C@@H](O)C[C@@]3(C)[C@H]2CC[C@]3(O)C(=O)CO)[C@@]2(C)C=CC(=O)C=C12,,inactive
OC1OC[C@@H](O)[C@H](O)[C@H]1O (stereo partly drawn),,inactive
